The list is not random: actives were taken first. Their share in the collection is about 19%.
TDP1 cell noCPT: qHTS for Inhibitors of human tyrosyl-DNA phosphodiesterase 1 (TDP1): qHTS in cells in absence of CPT. 420,000 compounds, 15% hits. Potency, µM (highest dose often 46.2 µM), for inactives: top-dose activity change, negative = growth inhibition, actives largely listed as inhibitors. DT40 Tdp1-/- hTDP1 cells, no CPT, ATP luminescence, 48 h; further: potency means the concentration at half of the fitted maximal effect; on the % scale 0 is the no-effect control and ±100 the full control effect; nearly all actives have a fitted effect of over 55% in size
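Growth of hTDP1-complemented DT40 Tdp1-knockout cells is measured by ATP luminescence after at least 48 hr compound exposure at 37 °C, with DMSO substituting for the 20 nM CPT used in the parallel screen.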
MCF10A rereplic: A quantitative high throughput screen for small molecules that induce DNA re-replication in MCF 10a normal breast cells; MCF 10A DNA re-replication, Hoechst nuclear intensity, 48 h; Potency, µM (highest dose often 46.1 µM), for the others: top-dose activity, positive = re-replication, usual class: activators; 350,000 compounds, 2.9% hits; AID 624296, 2012; further: potency means the concentration at half of the fitted maximal effect; % of control where 0% means no effect; nearly all actives have a fitted effect of over 50% in size
BCR signal inh: qHTS Assay to Find Inhibitors of Chronic Active B-Cell Receptor Signaling; ABC-DLBCL IkBa-CBG/CBR reporter, luminescence ratio, 4 h; Potency, µM (doses to about 46.1 µM), inactives show at the top dose activity change, negative = inhibition, most hits filed as inhibitors; 340,000 compounds, 0.05% hits; active means well fitted inhibition curve with a large enough effect in the signal ratio, with a control signal flat, not every such curve was filed as active; inconclusive means small, poorly fitted or top-dose-only effect, or effect the other way, or a change in a side signal; the % refers to the signal ratio;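 further: potency means the concentration at half of the fitted maximal effect; plate controls were basal doxycycline-induced cells for no effect and cells given 10 µM MG132 for full effect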
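Cell line TMD8 (human ABC DLBCL), stably expressing tet-inducible CBG68-IkBa fusion and CBR; IMDM/0.5% FBS; cpd up to 46 uM; dox induction, 4 h, 37C/5% CO2; dual luminescence; green/red ratio; MG132 control.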
TDP1 cell CPT: qHTS for Inhibitors of human tyrosyl-DNA phosphodiesterase 1 (TDP1): qHTS in cells in presence of CPT | chicken DT40 Tdp1-/-;hTDP1 cells + 20 nM CPT, ATP luminescence, 48 h | Potency, µM (doses to about 46.2 µM), inactives show at the highest dose activity change, negative = growth inhibition, most hits filed as inhibitors | 420,000 compounds, 12% hits | AID 686979, 2013; further: potency means the concentration at half of the fitted maximal effect; on the % scale 0 is the no-effect control and ±100 the full control effect; nearly all actives have a fitted effect of over 55% in size
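Cell growth measured by CellTiter-Glo luminescence after a minimum 48 h, 37 C compound exposure with 20 nM CPT in Tdp1-knockout DT40 cells stably expressing hTDP1, seeded 400/well; qHTS titration format.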
SW480 rerep: A quantitative high throughput screen for small molecules that induce DNA re-replication in SW480 colon adenocarcinoma cells | SW480 DNA re-replication, Hoechst DNA content imaging, 48 h | 340,000 compounds, 1.8% hits | Potency, µM (titrated, usually from 46.1 µM), inactives show top-dose re-replication activation, actives largely listed as activators; further: potency means the concentration at half of the fitted maximal effect; % of control where 0% means no effect; nearly all actives have a fitted effect of over 55% in size
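DNA re-replication was detected as more nuclei of elevated Hoechst intensity after 48 hr exposure to compound (23 nL pinned per well of 250 cells).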
IL-1B inflam inh: qHTS for Inhibitors of Inflammasome Signaling: IL-1-beta AlphaLISA Primary Screen | activity change, % at 57.5 µM | THP-1 LPS/ATP IL-1B secretion, AlphaLISA, 16 h; hits give low values | AID 743279, 2014 | 360,000 compounds, 4.7% hits; in the data active means activity change below about -50%; inconclusive means mostly about -30% to -49%; further: on the % scale 0 is the no-effect control and ±100 the full control effect
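Secreted IL-1B measured by AlphaLISA bead assay after 16 h compound exposure of THP-1 cells; compounds (final up to 57.5 uM) added 1 h before LPS (250 ng/mL) and ATP (1.25 mM) stimulation; lower signal means less secretion.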
Numbers without * were called inactive; ? = inconclusive; · = no result shown; [ ] = another dose, or the depositor's remark. Unless noted, the call rests on the fitted dose curve; in most records, active means well fitted curve in the direction sought with a large enough effect; inconclusive means small, poorly fitted or top-dose-only effect, or another doubt; inactive means no such curve, though single readings can be large; an effect the other way counts as inactive or inconclusive.

SMILES	TDP1 cell noCPT	MCF10A rereplic	BCR signal inh	TDP1 cell CPT	SW480 rerep	IL-1B inflam inh
O=C(Cn1cnc2c(NCc3ccccc3)ncnc21)NCc1ccccc1	2.91µM*	9.2µM*	?	4.11µM*	11.6µM*	85.2
CCN(CC)S(=O)(=O)c1ccc(S(=O)(=O)Nc2c(C)nn(C)c2C)cc1	4.61µM*	14.7%	0.2%	6.51µM*	4.5%	-10.8
COc1cc(CN(C(=O)c2ccco2)C2CCS(=O)(=O)C2)cc(OC)c1OC (centres undefined)	24.7%	0.6%	3.3%	-1.6%	10.2%	-6.5
Cc1ccc(S(=O)(=O)CCCS(=O)(=O)c2ccc(C)cc2)cc1	-14.7%	-0.6%	2.2%	6.8%	1.4%	15.5
NC(=O)c1ncn([C@@H]2O[C@H](CNCc3cccc(OC4CCCC4)c3)[C@@H](O)[C@H]2O)n1	-16.4%	7.4%	·	-11.7%	?	-0.6
C/C(CC(=O)Nc1cccc(Cl)c1)=N\NC(=O)Cc1ccc(Cl)cc1	-29.7%	4.4%	0.9%	-20.9%	1.2%	7.8
C[C@@H]1CN([C@@H](C)CO)S(=O)(=O)c2ccc(Br)cc2O[C@H]1CN(C)C(=O)c1ccccc1	?	·	·	?	·	-24.6
CCN(c1ccccc1)S(=O)(=O)c1ccc(Cl)c(NC(=O)COC(=O)c2cccc(OC)c2O)c1	18.4µM*	-28.0%	0.0%	?	?	0.0
COc1cc2c(cc1OC)CN(C(=O)c1ccc(S(=O)(=O)N3CCCC3)cc1)CC2	-7.3%	-3.1%	?	-9.3%	0.5%	-17.4
CC(=O)N1c2ccc(S(=O)(=O)NCCC(=O)NCc3ccc(Cl)cc3)cc2CC1C (centres undefined)	14.6µM*	7.8%	2.9%	?	-8.0%	-0.9
O=C(Nc1ccc(C(F)(F)F)cc1)c1cc(S(=O)(=O)N2CCCc3ccccc32)ccc1F	10.3µM*	·	?	7.31µM*	·	·
COCCn1c(SCC(=O)NC2CC2)nc2ccccc21	2.6%	16.6%	1.0%	5.8%	-0.4%	19.2
COc1ccc(C(=O)N/N=C/c2sc3ccccc3c2O)cc1	3.66µM*	?	?	2.59µM*	5.17µM*	9.4
CC(C)Cc1nc2ccccc2[nH]1	-17.0%	-1.2%	0.6%	19.6%	-13.7%	0.9
O=C(C1CCN(S(=O)(=O)c2ccc(Br)s2)CC1)N1CCCCC1	20.6µM*	9.9%	2.7%	?	-9.0%	-6.1
CN(C)c1cc[n+](CC(=O)Nc2cc(C(F)(F)F)ccc2Cl)cc1	8.2µM*	?	0.9%	16.4µM*	?	?
O=C(NCc1ccc2c(c1)OCO2)c1cc(-c2ccccc2)c(N2CCOCC2)s1	20.6µM*	11.0%	0.8%	?	-5.4%	?
C=CCNC(=S)NNc1nc(N2CCCC2)nc(N2CCCC2)n1	-19.8%	1.1%	-0.8%	-27.7%	3.7%	-6.5
O=C(Cn1ncc2c3ccccc3n(Cc3ccccc3)c2c1=O)NCCCN1CCCCC1	?	·	·	-17.0%	·	·
COc1ccc(-c2nc3cc(C)ccn3c2NCc2ccc3c(c2)OCO3)cc1	?	23.7%	?	?	0.0%	-1.6
O=S(=O)(Nc1cccc2ccccc12)c1ccccc1	-19.4%	?	6.4%	-27.0%	?	-9.7
COc1ccccc1NC(=O)CSc1nc2ccccc2c2nc(-c3ccccc3)nn12	-0.9%	·	-5.9%	-10.5%	·	·
CC(C)CN(C(=O)COC(=O)c1cccc2ccccc12)c1c(N)n(Cc2ccccc2)c(=O)[nH]c1=O	16.4µM*	5.4%	6.5%	?	20.6%	-2.5
Cc1ccc(-c2cc3c(n2-c2ccccc2F)CC(C)(C)CC3=O)cc1	13µM*	·	·	18.4µM*	·	·
CN(C)CCCNc1c2c(nc3ccccc13)CCC2	14.6µM*	3.6%	?	?	-12.6%	-68.7*
SMILES	TDP1 cell noCPT	MCF10A rereplic	BCR signal inh	TDP1 cell CPT	SW480 rerep	IL-1B inflam inh
OCCNc1ncnc2ccc(Br)cc12	6.51µM*	-1.3%	?	?	-15.5%	23.0
COc1cccc(/C=C/c2nc3ccccc3nc2/C=C/c2cccc(OC)c2OC)c1OC	2.82µM*	·	·	8.91µM*	·	·
Cc1cccc(C(=O)N2CCC(N3CCN(Cc4ccc(F)cc4)C(=O)C3=O)CC2)c1	-18.0%	·	·	-4.1%	·	·
COc1ccc(CC(=O)N/N=C(/C)CC(=O)N(C)c2ccccc2)cc1	-22.1%	-31.9%	-0.5%	10.8%	-38.1%	4.4
COc1ccc(/C=C/C(=O)c2c(O)cc(C)oc2=O)c(OC)c1	?	?	0.4%	?	?	-17.8
Cc1ccc(OCCn2c(CCNC(=O)C(C)C)nc3ccccc32)cc1	?	-4.2%	-14.8%	?	-0.7%	-13.7
CC(C#N)Sc1ncnc2sc3c(c12)CCC3 (centres undefined)	-19.2%	?	-9.4%	-14.9%	5.4%	33.6
CC(C)n1nc(C(=O)Nc2nc3ccccc3[nH]2)c2ccccc2c1=O	14.6µM*	?	?	?	-0.9%	-52.5*
COc1ccccc1C1C2=C(CC(C)(C)CC2=O)N(CC(=O)O)C2=C1C(=O)CC(C)(C)C2	11.3%	20.6µM*	7.8%	1.6%	-32.8%	0.0
